Screens from PubChem BioAssay.
Shown are actives, neighbours in structure and some others; about 2.3% of the full set was active somewhere.
aSyn 5UTR inh: MLPCN primary screen, SNCA 5' untranslated region | 0.82% of 300,000 active | inhibition, % (tested at 7.5 µM) | alpha-synuclein 5'UTR reporter, inhibitor activity; in the data active = inhibition above about 60%; inconclusive = no clear call, values can overlap the other calls;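 note: H4 neuroglioblastoma cells stably carrying SNCA 5'UTR luciferase fusion; 0% = DMSO wells and 100% = positive control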
697 NFkB inh: inhibitors of the PMA/ionomycin-induced NF-kB reporter in 697 B cells. inhibition, % at 4 µM. 697 B-cell NF-kB luciferase reporter, 16 h. 0.33% of 330,000 active; in the data active = inhibition above about 35%
H9c2 TAG inh: triacylglycerol accumulation inhibition; H9c2 cells, Nile Red lipid (TAG) fluorescence; cells loaded with 200 µM oleic acid; AID 651582; 0.66% of 230,000 active; inhibition, % at 12.5 µM;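 active = pattern-corrected inhibition of lipid staining of at least 50% with the nuclear-stain viability signal not falling by more than 50%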;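 note: 0% = DMSO wells and 100% = triacsin C control wells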
Shn3 inh set2: reduces Shn3 3'UTR luciferase signal in osteoblasts. Clone20 osteoblast Shn3 3'UTR firefly luciferase, 24 h. inhibition, % at 12.5 µM. 0.52% of 360,000 active. AID 588674;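 active = mean inhibition of at least 75% with every replicate also reaching 75%; inconclusive = mean inhibition at least 75% but some replicate below; inactive = mean inhibition below 75%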;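 note: 0% = median of neutral control wells and 100% = pilot-screen positive control compound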
Jurkat NFkB inh: lowers PMA/ionomycin-induced NF-kB signal in Jurkat cells. 0.53% of 330,000 active. inhibition, % at 4 µM. PMA/ionomycin-induced NF-kB luciferase reporter, luminescence; in the data active = inhibition above about 50%
Gli-Sufu antag: antagonists of Gli-Sufu signaling | Sufu-KO-LIGHT fibroblasts, Gli luciferase reporter luminescence | inhibition, % at 5 µM | 0.74% of 340,000 active | AID 588413;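 active = inhibition above about 55%, limit read from the data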;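 note: 0% = DMSO-treated cells and 100% = wells with medium but no cells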
Gli antag conf: confirmation of Gli-SUFU pathway antagonists. shares compounds with Gli-Sufu antag. Sufu-KO-LIGHT cells, Gli luciferase reporter, luminescence. inhibition, % at 5 µM. 40% of 2,500 active;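 active = mean inhibition at 5 µM reaching about 45%, limit read from the data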;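 note: plate controls were DMSO-treated cells for no effect and wells lacking cells for full effect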
Gli cytotox: cytotoxicity counter-screen for Gli-SUFU antagonists. shares compounds with Gli-Sufu antag. cytotoxicity, % at 5 µM. AID 651994. Sufu-KO-LIGHT cells cytotoxicity, ATP luminescence. 32% of 2,500 active;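 active = mean cytotoxicity at 5 µM above about 25%, limit read from the data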;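 note: cells exposed to compound overnight for roughly 16 to 18 hours; plate controls were DMSO wells with cells for no effect and medium without cells for full effect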
Wnt3a cs: counter-screen for Gli-SUFU antagonists: Wnt3a reporter inhibition | Wnt-LIGHT cells, Wnt3a-driven luciferase reporter, luminescence | shares compounds with Gli-Sufu antag | AID 651995 | inhibition, % at 6.25 µM | 20% of 2,500 active;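 active = mean inhibition above about 25%, limit read from the data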
* hit, by the source's call; ? = inconclusive; / = not tested or not shown.

SMILES | aSyn 5UTR inh | 697 NFkB inh | H9c2 TAG inh | Shn3 inh set2 | Jurkat NFkB inh | Gli-Sufu antag | Gli antag conf | Gli cytotox | Wnt3a cs
CCOc1ccc(Nc2ccnc3cc(Cl)ccc23)cc1 | -1.4 | 30.1 | -9.4 | -22.2 | 3.4 | 16.3 | / | / | /
COc1ccc2[nH]c(=O)c(CN(c3ccccc3OC)S(=O)(=O)c3ccccc3)cc2c1 | -69.2 | -2.1 | 9.1 | 6.0 | 25.3 | / | / | / | /
Cc1ccc2c(c1)CCCN2C(=O)CCc1nc2ccccc2c(=O)[nH]1 | / | -61.7 | 39.6 | -2.9 | 47.8 | 90.4* | 22.0 | 54.6* | -11.7
O=C(c1ccco1)N1CCN(c2ccc(F)cc2)CC1 | -79.2 | -36.1 | / | -0.4 | -11.4 | -1.0 | / | / | /
CCc1ccc(OC)c(S(=O)(=O)Nc2ccc(Cc3ccncc3)cc2)c1 | 7.7 | -24.5 | / | 81.7 | 13.1 | 57.0* | 58.4* | 44.3* | 28.8*
COc1ccc(C(=O)c2cc([N+](=O)[O-])ccc2N2CCOCC2)cc1 | ? | / | 38.1 | -0.6 | / | 53.1 | 58.2* | 62.2* | -15.0
Cn1nc(C(C)(C)C)cc1C(=O)NCc1ccc2c(c1)OCO2 | 4.8 | 4.9 | -26.5 | 90.1* | 40.4 | 68.0* | 68.2* | 30.2* | 42.9*
Cn1c(=O)oc2cc(S(=O)(=O)Nc3ccccc3)ccc21 | 13.4 | 1.5 | 9.3 | -3.7 | 7.6 | -2.6 | / | / | /
Cc1cc(C)cc(N(CC(=O)N2CCC(C)CC2)S(C)(=O)=O)c1 | 19.3 | -20.6 | -4.3 | 3.0 | -2.8 | 3.8 | / | / | /
Cc1ccc(S(=O)(=O)Nc2ccc3nc(C)sc3c2)c(C)c1 | / | -28.4 | -21.4 | 60.3 | -0.1 | 5.5 | / | / | /
CC(=O)Nc1cccc(C(=O)Nc2cccc3ncccc23)c1 | -4.2 | 17.7 | / | 10.1 | 11.2 | 85.7* | 17.7 | 5.2 | 22.5
Cc1nc2sc(C(N)=O)c(N)c2c(C)c1CC(=O)c1ccccc1 | -51.7 | -3.5 | -6.4 | -16.4 | 22.8 | -58.6 | / | / | /
CCOC(=O)c1sc2nc(CC(=O)OC)nc(NCc3ccc(Cl)cc3)c2c1C | 14.7 | 5.3 | / | 67.7 | 29.5 | 55.4* | 53.0* | 25.8* | -19.0
Cc1csc2c(N3CCN(S(=O)(=O)c4ccc(Cl)cc4)CC3)ncnc12 | -6.1 | 1.6 | 1.0 | 1.6 | 12.5 | 7.7 | / | / | /
CCN(CC)S(=O)(=O)c1ccc(S(=O)(=O)Nc2c(C)nn(C)c2C)cc1 | -1.4 | -60.3 | -6.5 | 84.8 | 32.1 | 65.5* | 54.3* | 18.2 | 25.4*
COc1cc(/C=N/NC(=O)c2nonc2C)ccc1O | 5.6 | -13.8 | 11.3 | 10.1 | -8.8 | -3.3 | / | / | /
O=C1CC(c2ccc(O)cc2)Oc2cc(O)ccc21 (stereo not drawn) | -12.1 | 10.3 | / | 3.3 | 7.1 | -0.5 | / | / | /
CCOc1cccc(-c2c(C(=O)N/N=C(\C)c3ccncc3)nnn2-c2nonc2N)c1 | 24.6 | -13.7 | / | -2.4 | 6.7 | -1.5 | / | / | /
Cc1ccsc1/C=N/n1c(-c2ccncc2)n[nH]c1=S | 17.3 | -10.2 | / | 4.3 | -5.6 | 56.1* | 10.4 | 7.2 | 1.4
Cc1[nH]c(C)c(S(=O)(=O)Nc2ccccc2Cl)c1C(=O)N1CCCC1 | -6.3 | 7.1 | / | 4.4 | -3.0 | 58.5* | 19.7 | -1.1 | 5.5
COc1ccc(C2C3=C(CC(C)(C)CC3=O)Nc3c2c(=O)n(C)c(=O)n3C)cc1OC (stereo not drawn) | -6.2 | 8.3 | -1.1 | 2.5 | -2.2 | 58.3* | 13.5 | 29.0* | 11.1
CC1=CC(C)(C)N=C(Nc2nc(C)c3cc(C)cc(C)c3n2)N1 | -6.3 | -10.2 | 10.2 | 39.8 | 11.8 | 50.4 | 26.3 | 16.3 | -68.4
Cc1nn(-c2ccc(NC(=O)c3ccncc3)cc2)c(C)c1Cl | 55.9 | -3.2 | / | 80.4 | 45.8 | 56.4* | 45.4* | 15.5 | 24.1
Cc1cc(=O)n2nc(N3CCCC(C(=O)NCCCN4CC(C)CC(C)C4)C3)sc2n1 (stereo not drawn) | 4.1 | 0.2 | / | -44.8 | -3.9 | 59.8* | 21.6 | 12.5 | -5.4
